Results filed as inconclusive are left out. The source made the active and inactive calls. Calls come from the whole dose curve.
Experiment: qHTS for inhibitors of Rabies Virus screened against the NCATS CANVASS Library (AID 1347402); note: 0% is about no effect
Settings: Rabies virus infection cell assay; series mostly up to 45.9 µM; activity change, negative = inhibition: at the top concentration

Row | SMILES | activity change, negative = inhibition
1 | CN1CC[C@@]23c4ccccc4N[C@@H]1[C@@]21CCN(C)[C@@H]3Nc2ccccc21 | 1.81% (inactive)
2 | CCCCCCC[C@@H](C/C=C/CCC(=O)NCCc1c[nH]c2ccccc12)OC | -30.3% (inactive)
3 | COc1cc2c(c(O)c1O)C(=O)c1c(coc1C)C2=O | -13.2% (inactive)
4 | C/C1=C\CC(=O)/C=C/C=C\c2csc(n2)[C@@H](C)NC(=O)C[C@@](S)([C@@H](C)C(=O)O)CC1 | 9.14% (inactive)
5 | COC1C(O)C(OC(N)=O)C(Oc2ccc3c(O)c(NC(=O)c4ccc(O)c(CC=C(C)C)c4)c(=O)oc3c2C)OC1(C)C (configuration not stated) | 5.89% (inactive)
6 | C[C@@]12C[C@@H](C[C@@H]3C(=O)O[C@@H](c4ccoc4)[C@H](OC(=O)c4ccccc4)[C@@H]31)OC2=O | -29.9% (inactive)
7 | C[C@@]12CCC[C@@](C)(C(=O)O)[C@H]1CC[C@@]13C[C@@H](CC[C@H]12)[C@](C)(O)C3 | -1.37% (inactive)
8 | C=C1C[C@@]23C=CC(=O)[C@@](C)(CCC(=O)Nc4c(O)ccc(C(=O)O)c4O)C2C[C@@H]1C(O)C3 (some centres not stated) | 6.85% (inactive)
9 | COC12OC1(C13OC1(OC)C(=O)c1cc4cc(C)oc(=O)c4c(O)c1C3O)C(O)c1c(cc3cc(C)oc(=O)c3c1O)C2=O (configuration not stated) | -32.7% (inactive)
10 | COC(=O)[C@@]12Oc3cccc(O)c3C(O)=C1C(=O)C[C@H](C)[C@H]2O | 3.52% [at 91 µM] (inactive)
11 | COc1ccc2[nH]c3c(c2c1)CCN1C[C@H]2C[C@@H](OC(=O)c4cc(OC)c(OC)c(OC)c4)[C@H](OC)[C@@H](OC)[C@H]2C[C@H]31 | -5.03% (inactive)
12 | COC(=O)c1cccc2oc(-c3cccc4oc(-c5c(C)cccc5O)nc34)nc12 | -35.4% (inactive)
